KCNQ2 pot: KCNQ2 (rat) channel potentiation | O88943 | CHO-K1 KCNQ2, FluxOR thallium flux fluorescence; hits give high values | B-score at 10 µM | actives 0.54% (n = 310,000) | AID 2239;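 active = fluorescence ratio B-score at least 3 SD of library B-scores, with initial fluorescence B-score within 3 of them, cut at about 5.3 in these data; same plate scores as AID 2156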;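 also: B-score of peak minus minimum over baseline fluorescence ratio after K+ and Tl+ stimulus; positive B-score means potentiation of KCNQ2 with more thallium influx and brighter signal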
KCNQ2 block: KCNQ2 (rat) channel inhibition; CHO-K1 KCNQ2, FluxOR thallium flux, 20 min; hits give low values; B-score at 10 µM; actives 1.1% (n = 310,000); AID 2156;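 active = fluorescence ratio B-score at most minus 3 library SDs, with starting brightness B-score within 2 library SDs, cut at about -5.5 in these data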
Kir21 conf inh: confirmation of mouse Kir2.1 potassium channel inhibitors; shares compounds with KCNQ2 pot; Kir2.1-expressing cells, FluxOR thallium flux fluorescence; hits give low values; Tl flux remaining, % of negative control (hits give low values), % at 10 µM; actives 41% (n = 2,300); AID 2032;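 active = Primary-screen hit whose thallium flux fell at least 3 control SD below untreated wells in both duplicates, with normal baseline fluorescence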;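 also: 0% = blank wells without stimulus and 100% = stimulated no-compound controls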
HEK293 Tl flux: parental HEK293 activity in Kir2.1 inhibitor counter-screen | shares compounds with KCNQ2 pot | parental HEK293 cells, FluxOR thallium flux fluorescence; 0% = unstimulated blank wells | FluxOR signal as % of negative control (100 = no effect), % at 10 µM | actives 19% (n = 2,300);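 active = dye signal at least 3 control SD above or below untreated wells in both duplicates, raw fluorescence within 3, either direction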;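 also: percent is based on the flux ratio of peak minus minimum fluorescence over baseline F0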
CHO-K1 Tl ctr: alters thallium flux in parental CHO-K1 cells, KCNQ2 counter-screen; FluxOR thallium flux fluorescence; zero = vehicle mean+3SD, 100% = vehicle-minus-blank window; actives 43% (n = 1,200); shares compounds with KCNQ2 pot; activity increase over 3SD of controls, % at 10 µM; AID 2282;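 active = signal rise of at least 3 SD above the untreated control mean, in both duplicate wells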;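 also: counter screen of KCNQ2 potentiator hits so any rise reflects channel-independent effects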
KCNQ1 pot spec: tests whether KCNQ2 potentiators also act on human KCNQ1; shares compounds with KCNQ2 pot; actives 28% (n = 1,200); activation over 3SD threshold, % at 10 µM; CHO KCNQ1 stable, FluxOR thallium flux fluorescence; beyond 3SD, as % of vehicle-control signal;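 active = fluorescence ratio rise of at least 3 SD of vehicle wells above their mean, in both replicate wells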;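 also: 0% = vehicle mean plus 3 SD and 100% = vehicle minus unstimulated blank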
Target sequence (P51787 whole entry, looked up): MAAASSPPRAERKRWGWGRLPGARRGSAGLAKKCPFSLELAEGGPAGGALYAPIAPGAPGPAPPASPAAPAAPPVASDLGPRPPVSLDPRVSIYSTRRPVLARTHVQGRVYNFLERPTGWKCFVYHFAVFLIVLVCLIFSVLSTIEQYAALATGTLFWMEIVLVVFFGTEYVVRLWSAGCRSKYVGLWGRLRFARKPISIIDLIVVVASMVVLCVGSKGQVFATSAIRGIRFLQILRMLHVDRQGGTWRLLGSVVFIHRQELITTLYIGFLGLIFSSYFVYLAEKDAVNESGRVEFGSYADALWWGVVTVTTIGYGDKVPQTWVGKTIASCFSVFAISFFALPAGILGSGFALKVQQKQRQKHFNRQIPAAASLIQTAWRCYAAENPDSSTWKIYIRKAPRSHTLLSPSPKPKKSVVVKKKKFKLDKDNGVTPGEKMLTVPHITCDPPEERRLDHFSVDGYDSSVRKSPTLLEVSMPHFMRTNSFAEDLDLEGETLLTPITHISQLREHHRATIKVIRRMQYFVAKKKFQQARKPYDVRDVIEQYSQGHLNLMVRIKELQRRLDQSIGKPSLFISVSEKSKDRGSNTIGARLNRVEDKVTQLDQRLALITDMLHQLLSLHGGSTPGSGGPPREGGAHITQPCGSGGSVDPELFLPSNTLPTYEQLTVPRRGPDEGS
KCNQ2 pot confirm: rat KCNQ2 channel potentiator confirmation; potentiation, less the hit threshold, % at 10 µM; CHO-KCNQ2 cells, FluxOR thallium flux fluorescence; AID 2287; actives 68% (n = 1,200); shares compounds with KCNQ2 pot;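 active = fluorescence ratio rising 3 SD or more over the vehicle control mean in both replicates, plus primary screen hit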;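 also: peak minus minimum thallium fluorescence divided by baseline after K/Tl stimulus; 0% = vehicle mean plus 3 SD and 100% = vehicle minus unstimulated blank difference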
Kir2-1 sel: tests whether KCNQ2 potentiators also affect mouse Kir2.1; activity over 3SD threshold, % at 10 µM; HEK293 Kir2.1, FluxOR thallium flux fluorescence; actives 2% (n = 1,200); shares compounds with KCNQ2 pot;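 active = fluorescence ratio rise of at least 3 SD above the vehicle-control mean, seen in both replicates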;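 also: 0% = vehicle mean plus 3 SD and 100% = vehicle minus no-stimulus blank window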
KCNQ2 W236L MoA: KCNQ2 potentiators acting on retigabine-insensitive rat KCNQ2 W236L mutant; actives 10% (n = 940); shares compounds with KCNQ2 pot; CHO KCNQ2-W236L, automated patch clamp current; current increase over 3SD of negative controls (%), hits give high values, % at 25 µM;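 active = current increase at least 3 SD of the untreated controls above them in both duplicate recordings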
* hit, by the source's call; i = inactive; . = not tested or not shown. A selection: hits, their analogues and other compounds. The true share with any hit is near 1.6%.

SMILES	KCNQ2 pot	KCNQ2 block	Kir21 conf inh	HEK293 Tl flux	others
CC(C)(C)OC(=O)N1CCC[C@H]1c1nnc(SCc2cccc(Cl)c2)o1	.	i	54%*	i
COc1ccccc1C(c1nnnn1CCc1ccccc1)N1CCN(c2ccccc2)CC1 (stereo not given)	.	i	.	.
Cc1c(N2C(=O)CSC2c2ccc(F)cc2)c(=O)n(-c2ccccc2)n1C (stereo not given)	0.65	i	.	.
CCC(=O)N1CCc2cc(OC)c(OC)cc2C1COc1ccc(F)cc1 (stereo not given)	.	i	.	.
COc1cc(=O)[nH]c(SC(C)C(=O)Nc2ccc3ccccc3c2)n1 (stereo not given)	0.55	i	.	.
CN1CCc2c(n(CC(O)CNCc3ccccc3)c3ccccc23)C1=O (stereo not given)	.	i	72%*	i
COCCN=C1N[C@@H](c2ccc(Br)cc2)C(C(=O)OC)=C(C)N1Cc1ccccc1	.	i	32%*	74%*
COC(=O)CSc1nnc(CNC(=O)c2ccc(OC)c(OC)c2)n1C	0.37	i	.	.
CCN(CC)CCNC(=O)C1CCN(S(=O)(=O)c2c(C)noc2/C=C/c2ccccc2F)CC1	.	i	.	.
CCCCCCCCCC[n+]1cccc2c3ccccc3ccc21	.	i	7.5%*	i
Cc1ccc(S(=O)(=O)CCCS(=O)(=O)c2ccc(C)cc2)cc1	.	i	67%*	i
Cc1ccc(NC(=O)C2CC2c2ccccc2)c([N+](=O)[O-])c1 (stereo not given)	11*	i	i	i	CHO-K1 Tl ctr=-15;KCNQ1 pot spec=-10;KCNQ2 pot confirm=7.1*;Kir2-1 sel=-38;KCNQ2 W236L MoA=40%*
Oc1c(Br)cc(Br)cc1/C=N/Nc1ccc(Cl)nn1	11*	i	i	i	CHO-K1 Tl ctr=-10;KCNQ1 pot spec=-18;KCNQ2 pot confirm=13*;Kir2-1 sel=-12;KCNQ2 W236L MoA=i
c1ccc(-c2oc3ncnc(NCCCn4ccnc4)c3c2-c2ccccc2)cc1	.	i	.	.
Cc1cccc2c(C(=O)O)cc(-c3cccnc3)nc12	0.01	i	.	.
c1ccc(Oc2cnc3ccccc3n2)cc1	2.2	i	.	.
CCn1c2c(c(=N)c3c1CCC3)CCCC2	0.8	i	.	.
COC(=O)C1=C(C)N(Cc2ccccc2)C(=NCCc2cccnc2)N[C@H]1c1ccccc1	2.6	i	i	i
Cc1ccccc1C(=O)NCC(C)NC(=O)c1ccccc1C (stereo not given)	1.1	i	.	.
COc1ccc(C(=O)NCCN2CCOCC2)c(OC)c1OC	.	i	.	.
Cc1ccc(NC(=O)CC2CCCC2)c(Br)c1	16*	i	i	i	CHO-K1 Tl ctr=-20;KCNQ1 pot spec=-12;KCNQ2 pot confirm=52*;Kir2-1 sel=-25;KCNQ2 W236L MoA=i
Cc1ccc(/C=N/Nc2nc(C(C)(C)C)cs2)o1	6.9*	i	i	70%*	CHO-K1 Tl ctr=-8;KCNQ1 pot spec=-27;KCNQ2 pot confirm=-3;Kir2-1 sel=-33;KCNQ2 W236L MoA=i
Cc1cc(C)c(S(=O)(=O)N2CCCc3ccccc32)c(C)c1	.	i	.	.
CCOc1ccc(/C=N/NC(=O)CN2CCCCC2)cc1OCC	.	i	.	.
CCn1c(SCc2ccc(C#N)cc2)nnc1-c1cccc(Cl)c1	.	i	.	.
SMILES	KCNQ2 pot	KCNQ2 block	Kir21 conf inh	HEK293 Tl flux	others
COCCNCC(O)CON=C1c2ccccc2-c2ccccc21 (stereo not given)	.	i	32%*	i
Cc1ccc2cc(C#N)c(NCCNC(=S)NCCCN(C)C)nc2c1C	.	i	.	.
Cc1nc2ccccc2nc1N1CCC(C)CC1	0.87	i	.	.
CCC(=O)N1CCN(c2cc(N3CCN(C)CC3)c(F)cc2[N+](=O)[O-])CC1	0.22	i	.	.
CCCCN(c1ccccc1)S(=O)(=O)N(C)C	.	i	.	.
COc1ccccc1NC1=C(NC(C)=O)C(=O)c2ccccc2C1=O	8*	i	i	i	CHO-K1 Tl ctr=-27;KCNQ1 pot spec=-27;KCNQ2 pot confirm=4.8*;Kir2-1 sel=-32;KCNQ2 W236L MoA=i
COc1ccc(Cl)cc1NC(=O)NCc1ccccn1	0.67	i	.	.
O=C(NCCc1cn2ccsc2n1)C1CCCCC1	0.14	i	.	.
Cc1cccc(NC(=O)C2CC2c2ccccc2)c1C (stereo not given)	18*	i	i	i	CHO-K1 Tl ctr=-6;KCNQ1 pot spec=-11;KCNQ2 pot confirm=47*;Kir2-1 sel=-23;KCNQ2 W236L MoA=i
O=C(O)CN1CCc2ccccc2C1	.	i	.	.
CCOC(=O)c1c(-c2ccccc2)oc2ccc(OCC)cc12	.	i	.	.
Cc1ccc(C23CC4CC(CC(CN)(C4)C2)C3)cc1	.	i	39%*	i
Cc1cccc(N2CCN(C(=O)CSc3nc4ccccc4nc3N3CC(C)OC(C)C3)CC2)c1C (stereo not given)	.	i	.	.
O=C(COC(=O)Cc1c(F)cccc1Cl)Nc1nnc(-c2ccccc2)o1	4.3	i	.	.
Cc1ccc(C(O)(CCN2CCCCC2)c2ccccc2)cc1 (stereo not given)	.	i	.	.
COc1ccc(N2CCc3c(C)nc4c(OC)cccc4c32)cc1	1.1	i	.	.
CCOC(=O)c1c(NS(=O)(=O)c2ccc(Br)cc2)sc2c1CCC2	18*	i	i	255%*	CHO-K1 Tl ctr=41*;KCNQ1 pot spec=87*;KCNQ2 pot confirm=59*;Kir2-1 sel=-26;KCNQ2 W236L MoA=i
Cc1nc2ccc(NC(=O)c3cc(Cl)ccn3)cc2s1	.	i	.	.
COCCCN1C(=O)C2C(C(=O)Nc3cccc(Cl)c3)C3C=CC2(O3)C1C(=O)NC1CCCCC1 (stereo not given)	.	i	.	.
O=S(=O)(c1ccccc1)[C@@]1(c2ccccc2)C[C@@H]2ON=C(c3cccc(-c4ccccc4)c3)[C@@H]2C1	0.25	i	.	.
COc1ccccc1NC(=O)Nc1nc(CC(=O)N2CCN(c3ccc(F)cc3)CC2)cs1	.	i	.	.

Source: PubChem BioAssay
